hcDAF-12 act – activates DAF-12 receptor from parasite H. contortus | HEK293 hcDAF-12 lit1-tk-luc reporter, luminescence; 0% DMSO, 100% Δ7-dafachronic acid | activation, % at 6.8 µM | 1.4% of 370,000 active;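 active = activation above the mean of all tested compounds plus 3 SD, cut at about 5.5% in these data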
DAX1 inh-1 – NR0B1 (DAX1) inhibition; 0.99% of 340,000 active; P51843; HEK293 Gal4-DAX1 luciferase reporter, luminescence; inhibition, % at 6.75 µM;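 active = inhibition above the mean over all tested compounds plus 3 SD, cut at about 4.2% in these data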;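 note: inhibition shows as a rise in luminescence from relieved DAX1 repression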
Target sequence (P51843 207-470 limits assumed): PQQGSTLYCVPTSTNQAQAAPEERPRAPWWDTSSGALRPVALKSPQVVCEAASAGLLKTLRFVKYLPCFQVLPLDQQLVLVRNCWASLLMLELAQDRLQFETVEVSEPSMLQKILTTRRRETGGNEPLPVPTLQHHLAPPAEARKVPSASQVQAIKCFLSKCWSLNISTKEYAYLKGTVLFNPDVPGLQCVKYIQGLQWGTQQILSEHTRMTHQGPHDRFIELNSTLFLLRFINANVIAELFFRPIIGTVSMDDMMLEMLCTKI
ssDAF12 agonist – S. stercoralis DAF-12 activation, primary screen | activation, % at 6.8 µM | 1% of 370,000 active | HEK293 ssDAF-12/GRIP1 lit1-tk-luc reporter, luminescence; % of 3 µM dafachronic acid response | AID 652126;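 active = activation above the mean over all tested compounds plus 3 SD, cut at about 0.9% in these data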
DAX1 inh-2 – DAX1 (NR0B1) inhibition, primary screen; HEK293T StAR-luciferase reporter, SF-1/DAX-1 repression relief; inhibition, % at 6.8 µM; 1.1% of 370,000 active;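 active = inhibition above the mean over all tested compounds plus 3 SD, cut at about 3.6% in these data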;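 note: higher inhibition means more luminescence from relief of DAX-1 repression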
hgDAF-12 ag – hgDAF-12 agonism, primary luciferase screen | 1.8% of 370,000 active | HEK293 GAL4-hgDAF12 UAS-luciferase reporter, agonist luminescence; normalized to butyrate control | activation, % at 6.8 µM;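 active = activation above a cutoff set at the mean of all screened compounds plus 3 SD, cut at about 10% in these data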
LXR ag – counter-screen for hcDAF-12 agonists: agonists of human LXR-beta | shares compounds with hcDAF-12 act | HEK293 Gal4-LXR tk-luc reporter, luminescence, 24 h; normalized: DMSO 0%, positive control 100% | activation, % at 6.8 µM | 3,400 tested, under 10 active | AID 743027;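 active = mean percent activation of the reporter above a cutoff set as the average over tested compounds plus their standard deviation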
hcDAF12 conf – hcDAF-12 agonism, confirmation assay; shares compounds with hcDAF-12 act; activation, % at 6.8 µM; 61% of 3,400 active; HEK293 hcDAF-12 lit1-tk-luc reporter, luminescence; % of Δ7-dafachronic acid response;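 active = mean activation across triplicate tests above the threshold derived from the earlier primary screen, cut at about 5.5% in these data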
Large screens that a line does not name were inactive (follow-up assays come after a bar, where shown). An excerpt weighted towards active compounds, which were near 4.1% of everything screened.

Cc1cccc2c(N=Nc3ccccc3)c(O)[nH]c12	hcDAF-12 act 14, DAX1 inh-1 5.4, ssDAF12 agonist 4.4, hgDAF-12 ag 22 | LXR ag inactive | hcDAF12 conf 21
O=C(CNC(=O)N1CC(=O)Nc2ccccc21)Nc1ccccc1	none
Cc1ccc(NCc2nc3ccccc3n2C)cc1C	hcDAF-12 act 13, ssDAF12 agonist 1.7, hgDAF-12 ag 13 | LXR ag inactive | hcDAF12 conf 8.2
O=C(NCC(c1ccco1)N1CCN(c2ccccc2)CC1)c1cccs1 (stereo not drawn)	none
CCCCn1nnnc1C1c2ccccc2OCC(=O)N1Cc1ccc2c(c1)OCO2 (stereo not drawn)	none (no result: DAX1 inh-1)
NC(=O)c1ncn([C@@H]2O[C@H](C(=O)N[C@H](Cc3c[nH]c4ccccc34)C(=O)N3CCN(CC(=O)N4CCCC4)CC3)[C@@H](O)[C@H]2O)n1	none (no result: DAX1 inh-1)
CN(C)c1ccc(C(=O)OCC(=O)c2cccs2)cc1	hcDAF-12 act 8.4, ssDAF12 agonist 1.1, DAX1 inh-2 4.2, hgDAF-12 ag 20 | LXR ag inactive | hcDAF12 conf inactive
Cc1ccc(CN=C2Nc3ccccc3CS2)cc1	hcDAF-12 act 9.7, DAX1 inh-2 4.1, hgDAF-12 ag 15 | LXR ag inactive | hcDAF12 conf 10
O=C(NCc1ccccc1)C(c1ccco1)N1CCN(CCN2CCOCC2)CC1 (stereo not drawn)	none (no result: DAX1 inh-1)
Cc1ccccc1NC(=O)[C@H]1CC(=O)O[C@@H]1c1ccccc1	none (no result: DAX1 inh-1)
COc1ccc(NCc2nc3ccccc3n2C)cc1	hcDAF-12 act 10.0, DAX1 inh-1 5.6, ssDAF12 agonist 2.4, hgDAF-12 ag 12 | LXR ag inactive | hcDAF12 conf 12
O=C(NCCc1cccs1)c1ccc(Cl)cc1	hcDAF-12 act 7.6, hgDAF-12 ag 11 | LXR ag inactive | hcDAF12 conf inactive
CC1(C)OC(=O)C(=CNC(=O)c2c(F)cccc2F)C(=O)O1	none
O=C(Nc1cccc2cccnc12)c1ccc2c(c1)OCCO2	hcDAF-12 act 8.7 | LXR ag inactive | hcDAF12 conf 5.7
COC(=O)[C@]12C[C@H](CC(=O)N3CCSCC3)C(=O)N(Cc3ccc4c(c3)OCO4)C1=C[C@H](C(C)(C)C)O[C@@H]2C	none (no result: DAX1 inh-1)
COc1ccc(N(C(=O)c2ccco2)C(C(=O)NC2CCCC2)c2ccncc2)cc1 (stereo not drawn)	none
COC(=O)[C@H](CC(C)C)N(CCCc1cn(CC2CCCCC2)nn1)S(=O)(=O)c1ccccc1Br	none (no result: DAX1 inh-1)
CCOc1ccccc1CN1CCN(Cc2cc3ccccc3[nH]2)CC1CCO (stereo not drawn)	hcDAF-12 act 7.0 | LXR ag inactive | hcDAF12 conf inactive
Cc1cc(C)c(C#N)c(SCc2ccc(F)cc2)n1	none
Cn1cc(C(=O)N/N=C/C(Br)=C/c2ccccc2)ccc1=O	hcDAF-12 act 7.6 | LXR ag inactive | hcDAF12 conf inactive
COCCn1c(NCc2ccco2)nc2c1c(=O)[nH]c(=O)n2C	none
COc1ccccc1/C=N\Nc1ccccc1[N+](=O)[O-]	hcDAF-12 act 7.0, DAX1 inh-1 7.9 | LXR ag inactive | hcDAF12 conf 6.4
c1cncc(Nc2nc(-c3cccnc3)cs2)c1	hcDAF-12 act 7.2 | LXR ag inactive | hcDAF12 conf inactive
CCOC(=O)C1=NN(c2ccccc2)C2=NC(C)=C(C(=O)OC)C(c3ccc(C)cc3)N12 (stereo not drawn)	hcDAF-12 act 8.3 | LXR ag inactive | hcDAF12 conf inactive
CCCCCCCCN1C(=O)[C@@H](CC(=O)NCCCOCCCC)C[C@@]2(C(=O)OC)C1=C[C@H](C(C)C)O[C@@H]2C1CC1	none (no result: DAX1 inh-1)
Cc1ccc(Nc2nc3ccccc3o2)cc1F	hcDAF-12 act 7.3, DAX1 inh-2 4.0, hgDAF-12 ag 11.8 | LXR ag inactive | hcDAF12 conf inactive
O=C(NCCc1csc(-c2ccccc2)n1)c1c(F)cccc1F	none
Cc1cc(OCC(=O)OCC(=O)NC2CCCCCC2)ccc1Cl	none
Cc1nnc(SCc2nc3ccccc3s2)n1N	hcDAF-12 act 9.5, ssDAF12 agonist 1.0, DAX1 inh-2 4.1 | LXR ag inactive | hcDAF12 conf 12
N#CC1=C(N)C(C#N)(C#N)C2(C(=O)Nc3ccccc32)C2CCCC=C12 (stereo not drawn)	hcDAF-12 act 6.8 | LXR ag inactive | hcDAF12 conf inactive
CC1(C)CC(=O)C=C(c2ccccc2F)C1=O	none (no result: DAX1 inh-1)
COc1ccc(N=CC2=C(O)c3ccccc3C2=O)c(OC)c1	hcDAF-12 act 12, ssDAF12 agonist 1.6 | LXR ag inactive | hcDAF12 conf 6.8
Cc1ccc(NC(=S)NNC(=O)c2cnccn2)cc1	none (no result: DAX1 inh-1)
COc1cc2c(cc1NC(=O)C(C)OC(=O)C1CC(=O)N(Cc3ccco3)C1)oc1ccccc12 (stereo not drawn)	hcDAF-12 act 8.8, ssDAF12 agonist 1.5 | LXR ag inactive | hcDAF12 conf 8.0
COc1ccc(-n2c(=S)[nH]c3cc(C(=O)NCc4ccco4)ccc3c2=O)cc1OC	none
Cc1ccc(N=Nc2c(C)[nH]n(C(N)=S)c2=O)cc1C	hcDAF-12 act 9.2 | LXR ag inactive | hcDAF12 conf 12
O=C(Nc1ccc(Cl)cc1)Nc1ccccc1Sc1ncc([N+](=O)[O-])s1	hcDAF-12 act 7.6, ssDAF12 agonist 1.1 | LXR ag inactive | hcDAF12 conf inactive
Clc1c(CSc2nc3ccccc3o2)nc2ccccn12	hcDAF-12 act 7.0, DAX1 inh-2 4.2, hgDAF-12 ag 10 | LXR ag inactive | hcDAF12 conf 7.0
COc1ccc(N)cc1CN1CCN(c2ncc(Cc3ccccc3)cn2)CC1	none (no result: DAX1 inh-1)
O=C(c1cc(C2CC2)on1)N(C1CCCCC1)C1CCOCC1	none (no result: DAX1 inh-1)
COc1ccccc1N1CCN(C(=O)c2oc3ccc(F)cc3c2C)CC1	none
CCOC(=O)N1CCN(C(=O)C[C@H]2C[C@@]3(C(=O)OC)C(=C[C@H](C(C)(C)C)O[C@@H]3C)N(Cc3ccco3)C2=O)CC1	none (no result: DAX1 inh-1)
Cc1ccc(C(=O)Nc2cccnc2Cl)cc1Cl	hcDAF-12 act 8.0, DAX1 inh-1 6.0 | LXR ag inactive | hcDAF12 conf inactive
COC(=O)C1=C(C)N(Cc2ccccc2C(F)(F)F)C(=NCc2ccc(OC)cc2)NC1c1ccc(F)cc1 (stereo not drawn)	none (no result: DAX1 inh-1)
O=C(Nc1nccc(-c2cccs2)n1)c1cccs1	hcDAF-12 act 7.1 | LXR ag inactive | hcDAF12 conf 6.8
Cc1cc(NC(=S)NC(=O)C2CC2)ccc1Br	hcDAF-12 act 8.8, DAX1 inh-1 4.9 | LXR ag inactive | hcDAF12 conf 6.3
Cn1c(=N)n(CC(=O)c2ccc(Br)s2)c2ccccc21	hcDAF-12 act 14, ssDAF12 agonist 2.8, hgDAF-12 ag 12 | LXR ag inactive | hcDAF12 conf 16
CC(C)(C)C1CCc2c(sc3c2C(=O)NC(c2ccco2)N3)C1 (stereo not drawn)	hcDAF-12 act 7.5 | LXR ag inactive | hcDAF12 conf inactive
CCCn1c(C)cc(C(=O)CN2C(=O)c3ccccc3C2=O)c1C	hcDAF-12 act 9.7, ssDAF12 agonist 0.9, hgDAF-12 ag 11 | LXR ag inactive | hcDAF12 conf 12
CN(Cc1ccccc1)C(=O)OCc1cn(Cc2cccc(F)c2F)nn1	none (no result: DAX1 inh-1)
COC(=O)C1=C(C)N(C)C(=NCC2CC2)NC1c1cccc(F)c1 (stereo not drawn)	none (no result: DAX1 inh-1)

Assay outcomes deposited in PubChem by The Scripps Research Institute Molecular Screening Center.
